We go through 40 compounds from the supplement of paper PMC13380429.

Each structure is given as a SMILES string.

The test system of this assay is Vero E6 infected with SARS-CoV-2. In words: morphology score (similarity to uninfected cells); higher = more like uninfected cells. Conditions: 24 h.
`CN1CCN(c2cccc(Nc3nc4c(-c5ccc(S(C)(=O)=O)cc5)cccn4n3)c2)CC1` (0.833333 µM) gave a morphology score of 0.157.

Consider `Oc1cccc(Nc2ncc(F)c(Nc3cccc(O)c3)n2)c1` (0.833333 µM), for which the morphology score turned out to be 0.183.

The compound `CC(C)(Oc1ccc(CCNC(=O)c2ccc(Cl)cc2)cc1)C(=O)O` [bezafibrate] (10 µM) registered a morphology score of 0.0236.

Take `CCCCCC(O)CCCC(=O)O` (stereo not given) (10 µM): the morphology score turned out to be 0.00301.

Regarding `NCc1ccccc1CC(=O)N[C@@H]1C(=O)N2C(C(=O)O)=C(CSc3nnnn3CC(=O)O)CS[C@H]12` [ceforanide] (10 µM), the morphology score was determined as 0.13.

With `CCOC(=O)[C@H](CCc1ccccc1)N[C@@H](C)C(=O)N1[C@H](C(=O)O)C[C@H]2CCCC[C@@H]21` [trandolapril] (10 µM), the morphology score amounted to 0.00679.

For the compound `COc1ccc(C(=O)NCc2ccc(OCCN(C)C)cc2)cc1OC` [itopride] (10 µM), the morphology score was found to be 0.19.

`CCN(CC)Cc1ccc(C(=O)N(CCc2ccccc2OC)[C@@H]2CCNC2)cc1` (10 µM): the morphology score was determined as 0.0144.

The compound `COc1cc(C[C@@H](CO)[C@H](CO)Cc2ccc(O)c(OC)c2)ccc1O` [secoisolariciresinol-(-)] (10 µM) showed a morphology score of -0.0638.

Compound `C=CC1=C(C)c2cc3[nH]c(cc4nc(cc5[nH]c(cc1n2)c(C)c5CCC(=O)O)C(CCC(=O)O)=C4C)c(C)c3C=C` [protoporphyrin-IX] (10 µM) gave a morphology score of -0.0298.

`CC(C)NCC(O)c1ccccc1Cl` (stereo not given) [clorprenaline] (10 µM): the morphology score was found to be 0.125.

For `Nc1nc2[nH]cc(CCc3ccc(C(=O)N[C@@H](CCC(=O)O)C(=O)O)cc3)c2c(=O)[nH]1` [pemetrexed] (10 µM), the morphology score was -0.15.

In the case of `CC(C)Oc1cccc(-n2c(CCc3c[nH]c4ccc(Br)cc34)nc3ccccc3c2=O)c1` (10 µM), the morphology score worked out at 0.149.

As for `CC(C)=CCc1c(O)cc(O)c2c(=O)c(O)c(-c3ccc(C(F)(F)F)cc3)oc12` (0.833333 µM), the morphology score was determined as 0.14.

Compound `O=C(Nc1ccc([N+](=O)[O-])cc1Cl)c1cc(Cl)ccc1O` [niclosamide] (0.833333 µM) gave a morphology score of 0.0975.

In turn, `c1cc(-c2cnn3cc(-c4ccc(N5CCNCC5)cc4)cnc23)c2cccnc2c1` (0.833333 µM) returned a morphology score of -0.148.

Turning to `CC[C@H]1OC(=O)[C@H](C)[C@@H](O[C@H]2C[C@@](C)(OC)[C@@H](O)[C@H](C)O2)[C@H](C)[C@@H](O[C@@H]2O[C@H](C)C[C@H](N(C)C)[C@H]2O)[C@](C)(O)C[C@@H](C)C(=O)[C@H](C)[C@@H](O)[C@]1(C)O` [erythromycin] (10 µM), the morphology score is -0.171.

Consider `CC(=O)OCC(=O)[C@H]1CC[C@H]2[C@@H]3CCC4=CC(=O)CC[C@]4(C)[C@H]3CC[C@]12C` [deoxycorticosterone-acetate] (10 µM), for which the morphology score is -0.0375.

In turn, `Cc1noc2c1-c1ccccc1C(c1ccc(Cl)cc1)=N[C@H]2CC(N)=O` (10 µM) showed a morphology score of -0.0562.

Regarding `CC[C@H](CC[C@@H](C)[C@H]1CC[C@H]2[C@@H]3CC=C4C[C@@H](O[C@@H]5O[C@H](CO)[C@@H](O)[C@H](O)[C@H]5O)CC[C@]4(C)[C@H]3CC[C@]12C)C(C)C` [daucosterol] (10 µM), the morphology score is 0.0785.

Consider `O=C(Oc1ccc([N+](=O)[O-])cc1)N1CCC(C(O)(c2ccc3c(c2)OCO3)c2ccc3c(c2)OCO3)CC1` (10 µM), for which the morphology score stood at 0.0091.

`O=C(COc1ccc(Cl)cc1)N1CCN(Cc2ccc3c(c2)OCO3)CC1` [fipexide] (10 µM) came in with a morphology score of -0.165.

`CC[C@@H]1Cn2c(c3nc(-c4ccccc4)nc-3n(C)c2=O)N1` (10 µM) had a morphology score of 0.14.

With `C[C@@H](N)[C@@H](O)c1ccccc1` [1S,2R-phenylpropanolamine] (10 µM), the morphology score is -0.131.

`CCN(Cc1ccncc1)C(=O)C(CO)c1ccccc1` (stereo not given) [tropicamide] (10 µM): the morphology score is -0.0682.

The compound `Cc1cncc(CN2CCC(=C3c4ccc(Cl)cc4CCc4cccnc43)CC2)c1` [rupatadine] (10 µM) came in with a morphology score of -0.0273.

For `Oc1cc(O)cc(O)c1` [phloroglucin] (10 µM), the morphology score was -0.0825.

`O=c1cc(N2CCOCC2)oc2c(-c3ccccc3)cccc12` (0.833333 µM) returned a morphology score of 0.266.

`Cc1cc(OI)c(C(C)C)cc1-c1cc(C(C)C)c(OI)cc1C` [thymol-iodide] (10 µM) displayed a morphology score of -0.117.

`O=C(OCCN1CCOCC1)C1(c2ccccc2)CCCCC1` (10 µM) came in with a morphology score of -0.00229.

Consider `CC(O)(C(=O)Nc1ccc(S(=O)(=O)c2ccccc2)cc1)C(F)(F)F` (stereo not given) (10 µM), for which the morphology score amounted to 0.347.

In turn, `CN(C)/C=N/c1c(I)cc(I)c(CCC(=O)O)c1I` [iopodic-acid] (10 µM) came in with a morphology score of 0.0727.

Consider `C[C@H](Cn1cnc2c(N)ncnc21)OCP(=O)(O)O` [tenofovir] (10 µM), for which the morphology score is -0.0359.

Compound `C[C@H](Cc1ccc(O)c(O)c1)[C@@H](C)Cc1ccc(O)c(O)c1` [masoprocol] (10 µM) registered a morphology score of 0.0645.

As for `COc1cc(N)c(Cl)cc1C(=O)CCC1CCN(CCNS(C)(=O)=O)CC1` (10 µM), the morphology score is 0.0872.

The compound `CCCN1CCO[C@@H]2c3cc(O)ccc3OC[C@H]21` (10 µM) returned a morphology score of 0.173.

`Cc1cc(OCc2nnc(SC3CCCC3)n2-c2cccnc2)ccc1-c1ccc(S(C)(=O)=O)cc1` (0.833333 µM): the morphology score worked out at 0.0612.

The compound `Nc1ccc(C(=O)O)c(O)c1` [aminosalicylate] (10 µM) had a morphology score of -0.137.

The compound `CC(=O)NCCc1c(Cc2ccccc2)[nH]c2ccccc12` [luzindole] (10 µM) yielded a morphology score of 0.0073.

Regarding `C[S+](CC[C@H](N)C(=O)O)C[C@H]1O[C@@H](n2cnc3c(N)ncnc32)[C@H](O)[C@@H]1O` (stereo not given in full) [ademetionine] (10 µM), the morphology score was 0.0625.
